The term AC50 denotes the midpoint of the concentration-response curve, whichever way the signal moves.

The structures appear in SMILES notation. Several values for one entry are separate records, joined by “and”; a condition that tells them apart may be missing. Equal values may be shown once. Some compounds were tested as several samples or in several runs, with calls that do not always agree. Activity calls are given as the source filed them. The calls were made as follows: active = hit-call score of the fitted dose curve at least 0.9, where 1 is the maximum; inactive = score below 0.9.

Read-out in this test: Pselectin, SELP (gene 6403)
Put plainly: BSK_4H_Pselectin: BioMAP Diversity Plus: 4H Assay for Pselectin Biomarker Activity (AID 2283026). To be noted: primary human endothelial cells (HUVEC); actives raise or lower the signal. The protocol: BSK_4H is a cell-based, multiplexed-readout assay that uses umbilical vein endothelium, a human vascular primary cell, with measurements taken at 24 hours after chemical dosing in a 96-well plate.BSK_4H_Pselectin is an assay component measured in the BSK_4H assay. It measures P-Selectin antibody related to regulation of gene expression using ELISA technology.Data from the assay component BSK_4H_Pselectin was analyzed into 1 assay endpoint. This assay endpoint, BSK_4H_Pselectin, was analyzed with bidirectional fitting relative to DMSO as the negative control and baseline of activity. Using a type of binding reporter, gain or loss-of-signal activity can be used to understand changes in the signaling as they relate to the gene SELP. Furthermore, this assay endpoint can be referred to as a primary readout, because this assay has produced multiple assay endpoints where this one serves a signaling function. To generalize the intended target to other relatable targets, this assay endpoint is annotated to the cell adhesion molecules intended target family, where the subfamily is selectins.
The levels of cell surface (or secreted, indicated by the prefix "s") biomarker endpoints were measured by ELISA. Overt cytotoxicity to cells in confluent adherent cultures (all systems other than the BT system) was assessed by measuring total protein levels using sulforhodamine B (SRB) staining in parallel cultures at the time of biomarker measurements, indicated as SRB endpoints. For proliferation assays for adherent cell types, individual cell types are cultured at sub-confluence and relative cell numbers quantified by SRB staining at time points optimized for each system (48 h: 3C and CASM3C systems; 72 h: BT and HDF3CGF systems; 96 h: SAg system). SRB was performed by staining cells with 0.1% SRB after fixation with 10% TCA and reading wells at 560 nm.Viability and proliferation of PBMC (T cells) was quantified by Alamar Blue reduction for the SAg and BT systems. For PBMC viability (referred to as PBMC Cytotoxicity within the assay endpoint names), cells were plated (75,000/well in a 96-well plate) and then chemical samples added for 1 h before addition of activators, SEB and TSST-1 (20 ng/mL final concentration each). Cells were incubated for 90 h. Then, Alamar Blue (20 uL/well) (Invitrogen, Cat DAL1100) was added for 6 h, and the plates were read with a fluorescence microplate reader at 546/580 nm (excitation/emission). For PBMC proliferation, cells were plated and activated as above but incubated for only 16 h prior to addition of Alamar Blue. Plates were read after 6 h.
Turning to `Cc1ccccc1CO[C@@H]1C[C@@]2(C(C)C)CC[C@]1(C)O2`, the result was inactive. As for `O=S(=O)(O)C(F)(F)C(F)(F)C(F)(F)C(F)(F)F`, the outcome was inactive. On to `ClC1=C(Cl)[C@]2(Cl)[C@@H]3[C@H]4C[C@H]([C@@H]5O[C@H]45)[C@@H]3[C@@]1(Cl)C2(Cl)Cl`, for which the outcome was inactive. Same read-out and setting: the result for `CCCCCCCCOC(=O)c1ccccc1C(=O)OCCCCCCCC` reads “inactive”.

On to `c1cc2ccc3cccc4ccc(c1)c2c34`, for which the outcome was inactive. Turning to `Nn1cnnc1`, the result was inactive.

As for `CC(C)(c1ccccc1)c1ccc(O)cc1`, the AC50 is 32.6 µM (active). In the case of `CCOP(=S)(OCC)SCSC(C)(C)C`, the outcome was inactive.

Consider `Cc1cc(O)ccc1Cl`, for which the outcome was inactive. As to `Nc1ccc(-c2ccc(N)cc2)cc1`, the result was inactive. Take `Oc1ccc(Cl)cc1Cl`: the outcome was inactive. In the case of `O=S(=O)(O)C(F)(F)C(F)(F)C(F)(F)C(F)(F)C(F)(F)C(F)(F)F`, the outcome was inactive and the AC50 was 17.2 µM (active). Take `ClC1=C(Cl)[C@]2(Cl)[C@@H]3[C@@H](Cl)[C@H]4O[C@H]4[C@@H]3C1(Cl)C2(Cl)Cl`: the result was inactive. As for `CCC(=O)O[C@H]1CC[C@H]2[C@@H]3CCC4=CC(=O)CC[C@]4(C)[C@H]3CC[C@]12C`, the AC50 was 34 µM (active). With `CN(C)CCO`, the result was inactive. Still for that read-out and setting: with `C=CC(N)=O` the entry was “inactive”. For the compound `CCCCCCCCCc1ccc(O)cc1`, the concentration at half-maximal activity (AC50) is 12.5 µM (active). On to `O=NN(c1ccccc1)c1ccccc1`, for which the result was inactive. On to `CC(C)(O)C(=O)Nc1ccc([N+](=O)[O-])c(C(F)(F)F)c1`, for which the outcome was inactive.

With `CCCCCCOC(=O)c1ccccc1C(=O)OCCCCCC`, the AC50 was 29.3 µM (active). On to `Oc1ccc(C(c2ccc(O)cc2)(C(F)(F)F)C(F)(F)F)cc1`, for which the AC50 was 15.7 µM (active). As for `Cc1cc(-c2ccc(N)c(C)c2)ccc1N`, the outcome was inactive. Same read-out and setting: with `Cc1cccc(C)c1N` the entry was “inactive”. On the same count and under the same terms, with `CCC(C)(CC)c1cc(NC(=O)c2c(OC)cccc2OC)on1` the entry was “inactive”; with `COS(=O)(=O)OC`, “inactive”.

Take `C[C@]12CCC(=O)C=C1CC[C@@H]1[C@@H]2CC[C@@]2(C)[C@H]1CC[C@]2(C)O`: the outcome was inactive. In the case of `Clc1ccc(C(c2ccccc2Cl)C(Cl)(Cl)Cl)cc1` (stereo not given), the AC50 is 19.1 µM (active). For the compound `O=C(O)C(F)(F)C(F)(F)C(F)(F)C(F)(F)C(F)(F)C(F)(F)C(F)(F)C(F)(F)C(F)(F)F`, the AC50 is 50.1 µM (active) and 49.5 µM (active); the result was inactive.

Turning to `Oc1c(Cl)c(Cl)c(Cl)c(Cl)c1Cl`, the AC50 was 8.49 µM (active) and 9.69 µM (active).

As for `Cc1ccc(O)c(C)c1`, the result was inactive. Same read-out and setting: with `C=CC(=O)NCNC(=O)C=C` the entry was “inactive”. On the same count and under the same terms, with `Cc1ccccc1O` the entry was “inactive”. Take `CCC(C)c1cc([N+](=O)[O-])cc([N+](=O)[O-])c1O` (stereo not given): the AC50 was 10.6 µM (active). For the compound `CCSC(=O)N(CC)C1CCCCC1`, the outcome was inactive. As for `CCC(C)(c1ccc(O)cc1)c1ccc(O)cc1`, the concentration at half-maximal activity (AC50) is 32.1 µM (active). As to `Sc1ccccc1`, the outcome was inactive. Still for that read-out and setting: with `Clc1ccc(Cl)cc1` the entry was “inactive”; with `CN(C)c1nc(=O)n(C2CCCCC2)c(=O)n1C`, “inactive”.

Values taken from PubChem BioAssay (EPA / NIEHS).
